Measurements: PubChem BioAssay (Tox21)
Several values for one entry are separate records, joined by “and”; a condition that tells them apart may be missing. Equal entries are not always repeated. Records with an inconclusive call do not appear. Entries that show only a call come without a potency. A structure can be active in one record and inactive in another. Activity calls are given as the source filed them. Unless noted, calls follow the shape of the dose curve; as a rule, active = well fitted curve in the direction sought with a large enough effect in the repeat runs; inconclusive = weak or mixed curves; inactive = no such curve, though single readings can be large; an effect the other way counts as inactive or inconclusive.

Experiments:
[1] = qHTS assay to identify small molecule agonists of the androgen receptor (AR) signaling pathway in the presence of an antagonist - cell viability counter screen (AID 1259379); also: nearly all actives have a fitted effect of over 25% in size; also: potency is read from the fitted curve at half-maximal effect
Summary of the method: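 Cytotoxicity counter-screen run in the same wells as the nilutamide-challenged (3.0 µM final) AR agonist assay in MDA-kb2 cells. Compounds tested at 15 concentrations for 16 h, 37 °C without CO2; CellTiter-Fluor fluorescence read.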

[2] = qHTS assay to identify small molecule agonists of the estrogen receptor beta (ER-beta) signaling pathway - cell viability counter screen (AID 1259380); also: nearly all actives have a fitted effect of over 30% in size; also: potency is read from the fitted curve at half-maximal effect
Summary of the method: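 Cell viability counter screen: CellTiter-Glo luminescence (30 min, room temperature) measured in the same wells as the beta-lactamase readout, after 16 hr compound exposure at 37C of ER-beta-bla HEK293T cells in 2% charcoal-stripped FBS medium.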

[3] = qHTS assay to identify small molecule antagonists of the estrogen receptor beta (ER-beta) signaling pathway - cell viability counter screen (AID 1259382); also: nearly all actives have a fitted effect of over 55% in size; also: potency is read from the fitted curve at half-maximal effect
Summary of the method: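 Cytotoxicity was measured in the same wells by CellTiter-Glo luminescence after 30 min at room temperature. Cells were ER-beta-bla HEK293T in charcoal-stripped serum, given compound together with 1 nM E2 and incubated 16 h at 37C.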

[4] = molecular target: Estrogen receptor (Homo sapiens) (UniProt P03372); test: qHTS assay to identify small molecule agonists of the estrogen receptor alpha (ER-alpha) signaling pathway in the presence of an antagonist (AID 1259383; calls by dose curve; also: nearly all actives have a fitted effect of over 15% in size; also: potency is read from the fitted curve at half-maximal effect; as to activation: top concentration of the series differs between compounds)
Summary of the method: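 Agonist-mode confirmation run in the presence of 10.0nM (final) ICI-182,780 antagonist. The reporter was ERE-driven luciferase in VM7Luc4E2 cells, grown in charcoal-stripped serum. Cells were exposed to 15-concentration compound series for 22hr, then ONE-Glo luminescence was read.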

[5] = qHTS assay to identify small molecule agonists or antagonists of the thyroid stimulating hormone receptor (TSHR) signaling pathway - wild type cell line counter screen (AID 1259384; calls by dose curve)
Summary of the method: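 Counter screen in untransfected Hek293: compounds (15-point titration, triplicate) plus phosphodiesterase inhibitor Ro20-1724 added after 18 h plating; 30 min RT. Intracellular cAMP via competitive d2/cryptate immunoassay, 1 h incubation.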

[6] = molecular target: Thyrotropin receptor (Homo sapiens) (UniProt P16473); test: qHTS assay to identify small molecule antagonists of the thyroid stimulating hormone receptor (TSHR) signaling pathway (AID 1259385; calls by dose curve; also: nearly all actives have a fitted effect of over 20% in size; also: potency is read from the fitted curve at half-maximal effect)
Summary of the method: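 Antagonist mode: compound-treated TSHR-expressing HEK293 cells were stimulated with 1.5 ng/mL TSH (final) in presence of Ro20-1724 for 30 min at RT. HTRF cAMP detection after 1 h; each compound tested at 15 concentrations, triplicate.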

[7] = qHTS assay to identify small molecule agonists of the estrogen receptor alpha (ER-alpha) signaling pathway in the presence of an antagonist - cell viability counter screen (AID 1259386); also: nearly all actives have a fitted effect of over 30% in size; also: potency is read from the fitted curve at half-maximal effect
Summary of the method: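 Compounds tested at 15 concentrations for 22 h at 37C alongside 10.0nM (final) ICI-182,780 antagonist, in VM7Luc4E2 cells grown in phenol red-free, charcoal-stripped medium. Viability read by CellTiter-Fluor fluorescence after 1 h reagent incubation.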

[8] = molecular target: Progesterone receptor (Homo sapiens) (UniProt P06401); test: qHTS assay to identify small molecule agonists of the progesterone receptor (PR) signaling pathway (AID 1346784; calls by dose curve; also: nearly all actives have a fitted effect of over 30% in size)
Summary of the method: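 PR-UAS-bla HEK 293T cells (beta-lactamase reporter under UAS) in 2% charcoal-stripped FBS, dosed with 23 nL compound after 6 hr, incubated 16hr at 37C. LiveBLAzer B/G FRET substrate added, fluorescence read after 2 hours.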

[9] = qHTS assay to identify small molecule antagonists of the progesterone receptor (PR) signaling pathway - cell viability counter screen (AID 1346798); also: nearly all actives have a fitted effect of over 50% in size; also: potency is read from the fitted curve at half-maximal effect
Summary of the method: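 PR-UAS-bla HEK293T cells, 3,000/well in 2% charcoal-stripped FBS medium, dosed with compounds plus R5020 agonist and incubated 16 h at 37C. Viability then measured in the same wells by CellTiter-Glo luminescence after 30 min at RT.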

[10] = qHTS assay to identify small molecule antagonists of the TGF-beta/Smad signaling pathway - cell viability counter screen (AID 1346824); also: nearly all actives have a fitted effect of over 50% in size; also: potency is read from the fitted curve at half-maximal effect
Summary of the method: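 Cytotoxicity counter-screen run in the same wells as the beta-lactamase Smad reporter read: CellTiter-Glo luminescence after 30 min at room temperature. HEK 293T SBE-bla cells had 5 hr compound exposure at 37 C with TGF-beta1 (0.25 ng/mL stock).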

[11] = qHTS assay to identify small molecule agonists of the TGF-beta/Smad signaling pathway - cell viability counter screen (AID 1346829); also: nearly all actives have a fitted effect of over 45% in size; also: potency is read from the fitted curve at half-maximal effect
Summary of the method: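 Same-well cytotoxicity: CellTiter-Glo added after the 2 hr room-temperature beta-lactamase substrate step, luminescence measured 30 min later; cells had 5 hr of compound at 37 C.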

[12] = qHTS assay to identify small molecule agonists of the TGF-beta/Smad signaling pathway (AID 1346859; active = well fitted activation curve with a large enough effect in the signal ratio in the repeat runs, not every such curve was filed as active; the % refers to the signal ratio; also: series mostly up to about 77 µM)
Summary of the method: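 SBE-bla HEK293T cells plated overnight, then compound exposure for 5 h at 37 C. Beta-lactamase reporter read with LiveBLAzer B/G FRET substrate after 2 h at room temperature, fluorescence at 405 nm excitation, 460/530 nm emission.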

[13] = molecular target: Thyrotropin-releasing hormone receptor (Homo sapiens) (UniProt P34981); test: qHTS assay to identify small molecule antagonists of the thyrotropin-releasing hormone receptor (TRHR) signaling pathway (AID 1346877; active = well fitted inhibition curve with a large enough effect in the repeat runs, not every such curve was filed as active; also: potency is read from the fitted curve at half-maximal effect)
Summary of the method: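 Antagonist mode: after a 5 min room-temperature compound exposure, cells were stimulated with 1 nM (final) TRH. Dye-loaded TRHR-HEK293 cells were used, and calcium-dependent fluorescence was followed for 3 min, with 15-point titrations run in triplicate.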

[14] = molecular target: Thyrotropin-releasing hormone receptor (Homo sapiens) (UniProt P34981); test: qHTS assay to identify small molecule agonists of the thyrotropin-releasing hormone receptor (TRHR) signaling pathway (AID 1346891; calls by dose curve; also: potency is read from the fitted curve at half-maximal effect; as to activation: series mostly up to about 58 µM)
Summary of the method: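 HEK293 cells expressing TRHR plated 18 h at 37 C/5% CO2, calcium dye-loaded 2 h at 37 C, then compound added (agonist mode); kinetic calcium fluorescence read 3 min at 1 s intervals; 15 concentrations in triplicate.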

[15] = Human pregnane X receptor (PXR) small molecule agonists, qHTS cell viability counter screen (AID 1346977); also: nearly all actives have a fitted effect of over 50% in size; also: potency is read from the fitted curve at half-maximal effect
Summary of the method: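 PXR-Luc HepG2 cells (2,000/well, 5% charcoal-stripped FBS) preincubated 5 hr, then exposed to compounds 24 hr at 37 C. Viability read in the same wells by CellTiter-Fluor fluorescence, reagent added at 23 hr, 1 hr incubation.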

[16] = qHTS assay to identify small molecule agonists of the progesterone receptor (PR) signaling pathway - cell viability counter screen (AID 1346799; calls by dose curve; also: nearly all actives have a fitted effect of over 45% in size; also: potency is read from the fitted curve at half-maximal effect)
Summary of the method: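 Counter screen in the PR-UAS-bla HEK293T wells (2% charcoal-stripped FBS, 16 h compound exposure at 37 C) after the bla read. CellTiter-Glo added, 30 min at room temperature, luminescence read as cell viability.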

[17] = molecular target: Progesterone receptor (Homo sapiens) (UniProt P06401); test: qHTS assay to identify small molecule antagonists of the progesterone receptor (PR) signaling pathway (AID 1346795; active = well fitted inhibition curve with a large enough effect in the signal ratio in the repeat runs, not every such curve was filed as active; the % refers to the signal ratio; also: potency is read from the fitted curve at half-maximal effect)
Summary of the method: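 PR-UAS-bla HEK293T cells with beta-lactamase reporter under UAS control, in 2% charcoal-stripped FBS, treated with compounds plus 1 nM promegestone (R5020, final) for 16 hr at 37C. Read-out: FRET beta-lactamase substrate fluorescence after 2 hr at room temperature.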

[18] = molecular target: Androgen receptor (Homo sapiens) (UniProt P10275); test: qHTS assay to identify small molecule agonists of the androgen receptor (AR) signaling pathway in the presence of an antagonist (AID 1259381; calls by dose curve; also: nearly all actives have a fitted effect of over 15% in size; also: potency is read from the fitted curve at half-maximal effect)
Summary of the method: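 Agonist-mode confirmation run against 3.0 uM final nilutamide: compounds titrated at 15 concentrations onto MDA-kb2 MMTV-luciferase reporter cells. Luminescence measured with ONE-Glo following 16 hr incubation, 37C, 0% CO2.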

Estrogen receptor (Homo sapiens), sequence (P03372 whole entry, looked up): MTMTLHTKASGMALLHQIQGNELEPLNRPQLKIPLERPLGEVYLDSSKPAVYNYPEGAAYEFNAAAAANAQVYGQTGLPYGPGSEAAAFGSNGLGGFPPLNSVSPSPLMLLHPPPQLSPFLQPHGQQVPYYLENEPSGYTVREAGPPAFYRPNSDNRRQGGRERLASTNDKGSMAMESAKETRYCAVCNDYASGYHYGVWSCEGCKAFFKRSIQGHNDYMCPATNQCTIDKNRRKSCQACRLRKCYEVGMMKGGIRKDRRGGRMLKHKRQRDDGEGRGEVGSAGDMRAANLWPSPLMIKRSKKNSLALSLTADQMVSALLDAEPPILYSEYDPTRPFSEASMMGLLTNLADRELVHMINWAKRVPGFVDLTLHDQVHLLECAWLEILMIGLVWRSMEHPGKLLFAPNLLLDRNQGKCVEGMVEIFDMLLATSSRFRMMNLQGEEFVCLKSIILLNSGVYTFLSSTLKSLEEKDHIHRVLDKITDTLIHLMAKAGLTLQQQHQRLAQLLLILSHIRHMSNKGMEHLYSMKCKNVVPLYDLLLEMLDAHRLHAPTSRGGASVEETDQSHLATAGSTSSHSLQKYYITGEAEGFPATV
Androgen receptor (Homo sapiens), sequence (P10275 whole entry, looked up): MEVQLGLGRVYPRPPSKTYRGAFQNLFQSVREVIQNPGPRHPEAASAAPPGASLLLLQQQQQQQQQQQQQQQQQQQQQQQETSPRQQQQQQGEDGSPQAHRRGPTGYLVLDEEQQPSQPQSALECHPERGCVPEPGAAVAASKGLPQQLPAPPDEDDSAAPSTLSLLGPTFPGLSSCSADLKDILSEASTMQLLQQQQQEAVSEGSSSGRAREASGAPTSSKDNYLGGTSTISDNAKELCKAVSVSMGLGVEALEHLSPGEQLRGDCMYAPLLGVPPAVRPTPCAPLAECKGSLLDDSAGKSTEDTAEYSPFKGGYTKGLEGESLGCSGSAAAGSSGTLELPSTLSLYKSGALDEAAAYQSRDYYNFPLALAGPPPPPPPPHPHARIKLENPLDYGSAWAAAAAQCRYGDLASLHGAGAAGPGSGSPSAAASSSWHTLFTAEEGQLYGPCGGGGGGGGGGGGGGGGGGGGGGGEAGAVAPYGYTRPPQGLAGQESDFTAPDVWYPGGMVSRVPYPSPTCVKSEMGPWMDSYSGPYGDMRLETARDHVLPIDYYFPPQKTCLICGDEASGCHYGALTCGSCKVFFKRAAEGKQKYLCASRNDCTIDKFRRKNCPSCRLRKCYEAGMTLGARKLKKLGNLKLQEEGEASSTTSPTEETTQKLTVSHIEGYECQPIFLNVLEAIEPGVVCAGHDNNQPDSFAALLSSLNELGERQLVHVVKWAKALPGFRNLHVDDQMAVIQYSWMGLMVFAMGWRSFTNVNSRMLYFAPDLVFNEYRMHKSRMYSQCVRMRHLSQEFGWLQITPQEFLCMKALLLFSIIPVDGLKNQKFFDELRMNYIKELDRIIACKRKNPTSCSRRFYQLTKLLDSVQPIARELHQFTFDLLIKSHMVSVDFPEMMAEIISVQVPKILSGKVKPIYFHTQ
Progesterone receptor (Homo sapiens), sequence (P06401 whole entry, looked up): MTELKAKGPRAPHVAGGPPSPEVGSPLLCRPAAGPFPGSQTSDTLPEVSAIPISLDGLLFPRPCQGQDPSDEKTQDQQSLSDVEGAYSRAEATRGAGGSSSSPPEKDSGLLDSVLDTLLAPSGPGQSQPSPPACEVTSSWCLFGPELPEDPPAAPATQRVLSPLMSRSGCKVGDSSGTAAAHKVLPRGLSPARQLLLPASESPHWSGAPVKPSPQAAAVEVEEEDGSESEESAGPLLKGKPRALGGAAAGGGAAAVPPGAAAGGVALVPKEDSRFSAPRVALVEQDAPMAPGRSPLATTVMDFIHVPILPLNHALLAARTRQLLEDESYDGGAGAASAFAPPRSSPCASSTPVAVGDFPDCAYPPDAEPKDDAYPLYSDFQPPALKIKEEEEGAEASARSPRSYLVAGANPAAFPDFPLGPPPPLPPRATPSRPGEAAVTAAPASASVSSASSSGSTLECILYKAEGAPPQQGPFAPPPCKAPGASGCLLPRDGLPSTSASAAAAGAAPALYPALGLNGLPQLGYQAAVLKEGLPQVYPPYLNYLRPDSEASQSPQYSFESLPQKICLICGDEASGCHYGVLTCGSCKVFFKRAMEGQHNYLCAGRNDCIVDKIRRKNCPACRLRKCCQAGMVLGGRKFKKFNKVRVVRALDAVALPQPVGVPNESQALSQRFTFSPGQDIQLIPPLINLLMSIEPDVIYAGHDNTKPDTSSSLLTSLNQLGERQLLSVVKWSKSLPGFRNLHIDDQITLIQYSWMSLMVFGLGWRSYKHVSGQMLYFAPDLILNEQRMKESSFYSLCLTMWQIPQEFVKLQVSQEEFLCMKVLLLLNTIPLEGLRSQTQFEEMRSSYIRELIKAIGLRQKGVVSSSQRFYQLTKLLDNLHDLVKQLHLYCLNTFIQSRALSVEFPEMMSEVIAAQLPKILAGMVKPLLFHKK
Thyrotropin receptor (Homo sapiens), sequence (P16473 whole entry, looked up): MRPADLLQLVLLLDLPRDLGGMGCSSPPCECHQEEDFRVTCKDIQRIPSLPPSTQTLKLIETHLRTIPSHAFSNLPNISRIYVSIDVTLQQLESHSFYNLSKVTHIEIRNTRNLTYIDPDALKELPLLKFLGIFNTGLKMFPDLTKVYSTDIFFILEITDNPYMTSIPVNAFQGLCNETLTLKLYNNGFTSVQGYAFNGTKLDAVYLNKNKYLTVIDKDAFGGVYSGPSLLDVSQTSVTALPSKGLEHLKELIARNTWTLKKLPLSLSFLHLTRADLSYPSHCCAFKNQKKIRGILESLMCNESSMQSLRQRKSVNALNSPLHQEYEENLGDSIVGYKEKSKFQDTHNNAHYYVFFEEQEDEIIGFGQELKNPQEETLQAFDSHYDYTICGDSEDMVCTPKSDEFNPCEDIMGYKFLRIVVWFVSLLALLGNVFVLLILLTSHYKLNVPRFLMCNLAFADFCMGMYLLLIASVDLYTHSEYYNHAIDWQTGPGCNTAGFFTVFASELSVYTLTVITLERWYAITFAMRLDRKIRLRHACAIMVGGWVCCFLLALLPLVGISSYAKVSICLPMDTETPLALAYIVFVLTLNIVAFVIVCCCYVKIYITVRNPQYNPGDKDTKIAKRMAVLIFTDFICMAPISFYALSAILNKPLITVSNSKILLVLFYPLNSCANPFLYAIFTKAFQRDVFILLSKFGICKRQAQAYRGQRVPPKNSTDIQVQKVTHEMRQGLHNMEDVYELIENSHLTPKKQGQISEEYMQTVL
Thyrotropin-releasing hormone receptor (Homo sapiens), sequence (P34981 whole entry, looked up): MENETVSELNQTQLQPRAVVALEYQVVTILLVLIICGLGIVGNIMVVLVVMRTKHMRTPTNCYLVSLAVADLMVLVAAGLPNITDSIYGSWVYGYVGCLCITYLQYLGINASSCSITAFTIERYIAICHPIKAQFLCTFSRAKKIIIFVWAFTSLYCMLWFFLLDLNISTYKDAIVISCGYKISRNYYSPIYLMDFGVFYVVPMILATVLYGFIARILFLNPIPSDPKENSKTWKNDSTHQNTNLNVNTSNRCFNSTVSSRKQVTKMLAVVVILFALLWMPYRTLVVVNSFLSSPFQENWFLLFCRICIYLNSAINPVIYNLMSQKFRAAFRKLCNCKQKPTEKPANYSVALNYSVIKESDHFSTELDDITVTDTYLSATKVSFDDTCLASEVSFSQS

Structure (SMILES) | Potency [1] | Potency [2] | Potency [3] | Potency [4] | outcome [5] | Potency [6] | Potency [7] | Potency [8] | Potency [9] | Potency [10] | Potency [11] | outcome [12] | Potency [13] | Potency [14] | Potency [15] | Potency [16] | Potency [17] | Potency [18]
CC(=O)Nc1ccc2c(c1)Cc1ccccc1-2 | inactive | inactive | inactive | 8.77 µM (active) | inactive | inactive | inactive | inactive | inactive | inactive | inactive | inactive | inactive | inactive | inactive | – | – | –
C[C@H]1CC[C@@H]2[C@@H](C)[C@H]3[C@H](C[C@H]4[C@@H]5CC=C6CC(O[C@@H]7O[C@H](CO)[C@H](O)[C@H](O[C@@H]8O[C@H](CO)[C@@H](O)[C@H](O)[C@H]8O)[C@H]7O[C@H]7O[C@@H](C)[C@H](O)[C@@H](O)[C@H]7O)CC[C@]6(C)[C@H]5CC[C@]34C)N2C1 (some centres undefined) | 22.4 µM (active) | 15.8 µM (active) | 25.1 µM (active) | inactive | inactive | 10 µM (active) | 28.2 µM (active) | – | 31.6 µM (active) | 12.7 µM (active) | 12.7 µM (active) | – | 7.82 µM (active) | 8.99 µM (active) | 11.2 µM (active) | 22.4 µM (active) | – | –
Fc1ccc(Oc2ccnc3cc(Cl)cc(Cl)c23)cc1 | inactive | inactive | inactive | – | inactive | – | inactive | inactive | inactive | inactive | inactive | – | – | – | – | – | – | –
CC(C)CC(C)(c1ccc(O)cc1)c1ccc(O)cc1 | inactive | 68.7 µM (active) and 61.1 µM (active) | 54.6 µM (active) and 68.6 µM (active) | – | inactive | inactive | inactive | – | – | inactive | inactive | inactive | – | inactive | 50.1 µM (active) | – | 6.11 µM (active) | –
ClCc1ccc(Cl)cc1Cl | inactive | inactive | inactive | inactive | inactive | inactive | inactive | inactive | inactive | inactive | inactive | – | – | – | inactive | inactive | inactive | –
O=C1c2ccccc2C(=O)C1C(=O)C(c1ccccc1)c1ccc(Cl)cc1 (centres undefined) | 27.3 µM (active) | 24.3 µM (active) | – | inactive | inactive | – | – | – | inactive | inactive | – | inactive | – | – | 21.7 µM (active) | – | – | inactive
S=C=Nc1cccc2ccccc12 | inactive | 60.5 µM (active) | – | inactive | inactive | – | 60.5 µM (active) | – | – | inactive | inactive | inactive | inactive | inactive | 53.9 µM (active) | – | 67.9 µM (active) | inactive
C[C@@H]1O[C@@H](O[C@@H]2C=C3CC[C@@H]4[C@H](CC[C@]5(C)[C@@H](c6ccc(=O)oc6)CC[C@]45O)[C@@]3(C)CC2)[C@H](O)[C@H](O)[C@H]1O | inactive | 0.0094 µM (active) | 0.0094 µM (active) | – | inactive | 0.298 µM (active) | inactive | inactive | 0.0133 µM (active) | – | – | – | inactive | inactive | – | 0.0168 µM (active) | – | 0.0298 µM (active)
CCCCCCCCCCCCCC[P+](CCCCCC)(CCCCCC)CCCCCC (tested in a mixture with another compound) | 8.63 µM (active) | 24.3 µM (active) | 27.3 µM (active) | inactive | inactive | – | 17.2 µM (active) | – | 30.6 µM (active) | – | 49 µM (active) | – | – | – | 3.86 µM (active) | 27.3 µM (active) | – | –
CC(c1ccc(O)cc1)c1ccc(O)cc1 | inactive | 40.6 µM (active) and inactive | 45.5 µM (active) and inactive | – | inactive | inactive | inactive | – | – | inactive | inactive | inactive | inactive | inactive | inactive | – | 6.86 µM (active) | –
COc1cc(C=O)cc2c1[C@H](COC(N)=O)[C@]1(OC(C)=O)ON2C[C@H]2[C@@H]1N2C(C)=O | 27.3 µM (active) | inactive | inactive | inactive | inactive | inactive | – | – | – | inactive | – | – | inactive | inactive | 1.93 µM (active) | – | – | –
CCCCCCCCCCCCCCCC[N+](C)(C)C | 29.5 µM (active) and 48.6 µM (active) and 26.6 µM (active) | 9.34 µM (active) and 24.3 µM (active) and 11.9 µM (active) | 23.5 µM (active) and 54.5 µM (active) and 23.7 µM (active) | – | inactive | inactive | inactive | inactive | 29.8 µM (active) | – | inactive and 54.9 µM (active) | – | inactive and 30.1 µM (active) | inactive and 27.5 µM (active) | 61.1 µM (active) | – | – | –
CCOC(=O)CC(=O)CCl | 61.1 µM (active) | inactive | – | inactive | – | – | inactive | inactive | inactive | inactive | inactive | inactive | – | – | inactive | inactive | inactive | inactive
CC(C)C(=O)Cl | inactive | inactive | inactive | – | inactive | inactive | inactive | inactive | inactive | inactive | inactive | inactive | inactive | inactive | inactive | inactive | inactive | inactive
CC(C)CCCCCCCOP(=O)(Oc1ccccc1)Oc1ccccc1 | inactive | inactive | inactive | inactive | inactive | inactive | inactive | inactive | – | inactive | inactive | – | inactive | inactive | inactive | inactive | 24.5 µM (active) | –
CCN(CC)C(=S)[S-].CCN(CC)C(=S)[S-].[Zn+2] | 60.6 µM (active) | 2.71 µM (active) | 2.15 µM (active) | inactive | inactive | 68 µM (active) | 12.1 µM (active) | – | 1.21 µM (active) | 12.2 µM (active) | – | inactive | – | – | 1.71 µM (active) | – | – | –
